Bioassay records from PubChem BioAssay.
Rows were chosen to be rich in hits. Some 2.4% of all compounds tested hit in one or more screens of this group.
CRFBP-R2 agonist: agonists of CRF-BP/CRF-R2 complex, primary screen, cell-based, HEK293, calcium dye fluorescence, uHTS; CRF-binding protein / CRF receptor 2 complex (human); calcium dye fluorescence (FLIPR); percent of saturating CRF peptide response; AID 588473, 2011; actives 0.46% (n = 350,000); activation, % at 13.2 µM;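 active = activation of at least 50%, plus an integration ratio under a set limit after plate pattern correction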;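 note: plate controls were neutral control wells without compound for no effect and CRF at EC100 for full effect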
cardiac RTF act: cardiac RTF calcium sensitivity activators, primary screen, biochemical, IANBD-TnC fluorescence, EC20 calcium; Troponin I, cardiac muscle (Homo sapiens) + Troponin T, cardiac muscle (Homo sapiens) + …; actives 0.24% (n = 340,000); activation, % at 7.2 µM; IANBD-labeled TnC RTF fluorescence at EC20 calcium; 0% EC20 calcium, 100% full calcium;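 active = activation above the mean over all tested compounds plus 3 SD, cut at about 30% in these data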;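 note: rise in fluorescence read as greater calcium sensitivity of cardiac thin filaments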
CRFR2-BP antag: antagonists of CRF-BP/CRF-R2 complex, primary screen, cell-based, HEK293, calcium dye fluorescence, uHTS. actives 0.59% (n = 350,000). inhibition, % at 11.8 µM. CRF-induced calcium fluorescence;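 active = inhibition of the ligand-induced calcium signal above about 50% at the single tested concentration, limit read from the data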
Cardiac RTF inh: cardiac RTF calcium sensitivity inhibitors, primary screen, biochemical, IANBD-TnC fluorescence, EC70 calcium; actives 0.12% (n = 340,000); inhibition, % at 7.15 µM; IANBD-labeled cardiac RTF, Ca2+ fluorescence;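 active = inhibition above the mean inhibition of all tested compounds plus 3 SD, cut at about 17% in these data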;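 note: assay run at fixed EC70 calcium of 1.6 mM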
TMEM16A act: TMEM16A chloride channel activators or potentiators, primary screen, cell-based, HTS | Anoctamin-1 (Mus musculus), Q8BHY3 | B-score at 10 µM | HEK293 TMEM16A/YFP-H148Q/I152L, iodide quench fluorescence; active compounds read low | actives 0.3% (n = 340,000);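 active = fluorescence-ratio B-score plate-corrected deviation score at least 3 library SD below zero, with starting fluorescence score within 5 deviations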;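 note: channel opened by trigger with iodide after compound preincubation; score built on the fluorescence ratio of max minus min over baseline; more negative score means more quench and so TMEM16A activation or potentiation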
ANO1 block: TMEM16A chloride channel inhibitors, primary screen, cell-based, HTS; Anoctamin-1 (Mus musculus), Q8BHY3; HEK293 TMEM16A/YFP iodide influx fluorescence, ionomycin; normalized B-score (activity score, 25-100; higher = stronger inhibition) at 10 µM; actives 1.2% (n = 310,000); AID 588511, 2011;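 active = ratio plate-corrected score three or more library SD toward inhibition, starting fluorescence score within five deviations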;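 note: score derived from kinetic fluorescence span divided by baseline fluorescence per well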
The depositor's hits bear a star; i = inactive; · = no result shown.

SMILES | CRFBP-R2 agonist | cardiac RTF act | CRFR2-BP antag | Cardiac RTF inh | TMEM16A act | ANO1 block
Cc1cc(/C=C2\C(=O)NC(=O)N(C)C2=O)c(C)n1-c1ccc2c(c1)OCO2 | -1 | 0 | -19 | -12 | i | i
N#CC(C#N)=Cc1ccc(-c2ccccc2F)o1 | 35 | 36* | -54 | -36 | i | i
CC(C)CC1(CCc2ccccc2)C(=O)NC(=O)NC1=O | 1 | 2 | -13 | -2 | i | ·
Cc1cc(=O)oc2cc(OCC(=O)N3CCN(C(C)c4ccccc4)CC3)c(Cl)cc12 (stereo not drawn) | -1 | -2 | -9 | -5 | -42* | ·
OC12CCCCC1C(c1ccccc1)NCC2 (stereo not drawn) | 2 | 210* | -24 | 3 | i | i
CN(C)P(=O)(NC(=O)c1cccn1C)N(C)C | 4 | 15 | 107* | -20 | i | i
O=C1NC(=O)N(Cc2ccccc2)C(=O)/C1=C\N1CCCc2ccccc21 | 10 | 36* | 3 | -62 | i | i
Cc1cc(C)c(C)c(C(O)(C(=O)O)c2ccccc2)c1 (stereo not drawn) | 1 | · | -13 | · | · | ·
Cc1ccccc1N1C(=O)NC(=O)/C(=C\c2cc(Br)c(N3CCOCC3)o2)C1=O | 113* | 64* | -112 | -51 | i | i
c1cncc(CNCCN2CCNCC2)c1 | -1 | -7 | 20 | 4 | i | ·
O=[N+]([O-])c1ccc(NCc2ccccc2)c2nonc12 | 493* | · | i | · | · | i
O=Cc1c(C(=O)O)n(Cc2ccc(Cl)cc2)c2ccccc12 | 31 | 320* | -37 | -343 | i | i
COC(=O)C1=C(c2ccc(F)cc2F)C[C@@H]2CC[C@H]1N2C(=O)N1CCCCC1 | -2 | 4 | -7 | -5 | i | ·
C=CCn1c(O)c(C=NC2CCN(Cc3ccccc3)CC2)c(=O)[nH]c1=O | 3 | 18 | -14 | -12 | i | i
CCOc1ccc(N2C(=O)/C(=C/c3ccco3)C(=O)NC2=S)cc1 | -2 | -40 | 9 | 56* | i | i
CCC1=CCN(CCc2c(C)[nH]c3ccccc23)CC1 | -1 | 2 | 2 | 1 | i | i
CCC1C2Cc3ccc(O)cc3C1(CC)CCN2C (stereo not drawn) | -1 | -1 | 17 | -5 | i | ·
CCOC(=O)CNC(=O)N1Cc2ccccc2-n2nncc2C1 | 0 | · | -2 | · | · | ·
CC[C@H]1C2C[C@H]3[C@@H]4N(C)c5ccccc5C45C[C@H](C2[C@H]5O)N3[C@@H]1O (stereo partly drawn) | 1 | -2 | 10 | -5 | i | 100*
CCC(C)c1ccc(N2C(=O)NC(=O)/C(=C/c3cccn3CCOc3ccc(C)cc3)C2=O)cc1 (stereo not drawn) | 60* | 1 | -91 | -12 | i | i
C/C=C(\C)C(=O)OC1C(C)=C2C(C1OC(=O)CCCCC)C(C)(OC(C)=O)CC(OC(=O)CCC)C1(O)C2OC(=O)C1(C)O (stereo not drawn) | · | · | · | · | · | 100*
C[C@]12CCC3C(CC[C@H]4C[C@H](O)CC[C@]34C)C1C[C@@H](O)[C@H]2O (stereo partly drawn) | 4 | · | -1 | · | · | ·
N#CC1c2ccccc2-n2nncc2CN1C(=O)CCc1ccccc1 (stereo not drawn) | 15 | 0 | -1 | -2 | · | ·
COC1CCC(OC2CC(C3(C)CCC4(CC(O)C(C)C(C(C)/C=C(\C)C(=O)C(C)CC(C)C(=O)O)O4)O3)OC3(OC(C4OC(O)(CO)C(C)CC4C)CC3C)C2C)OC1C (stereo not drawn) | 25 | -5 | -42 | -12 | -4.8* | ·
COC(=O)C1=C(C(=O)OC)C2OC1c1cc3ccccc3cc12 | 20 | -2 | -9 | -13 | -4.9* | ·
CC1(C)CC(=O)CC(C)(C)N1O | -1 | · | 15 | · | · | ·
CCOc1ccccc1N=C1SCCCN1C | 2 | -1 | 0 | -4 | i | i
O=[N+]([O-])c1ccc(N2CCCCC2)c2ncccc12 | -2 | 0 | -5 | 1 | i | i
